SMILES strings stand for the structures. Results filed as inconclusive are left out. Entries that show only a call come without a potency. The source made the active and inactive calls. Calls come from the whole dose curve; as a rule, active = well fitted activation curve with a large enough effect; inconclusive = small, poorly fitted or top-dose-only effect; inactive = flat fitted curve, though single readings scatter.

This passage reports Potency results from PubChem BioAssay AID720519 (National Center for Advancing Translational Sciences (NCATS), 2013).
Potency is the fitted concentration of half-maximal effect.

This experiment is described as follows: qHTS for Inhibitors of Cell Surface uPA Generation: Confirmatory Assay for Cherry-picked Compounds. The conditions noted are these: cell surface uPA activity generation, qHTS confirmation; series mostly up to 115 µM. The essentials: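 RAW 264.7 cells at 4000/well, incubated overnight, then treated with compounds. After 24 h at 37 C, viability was read by ATPlite luminescence. An increase in signal indicates blocked uPA-dependent LF entry.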
A general note: qHTS replaces the single test concentration by a dilution series.
As for `OCC[C@@H]1C[C@H](O)[C@@H](O)[C@]2(OCCc3ccccc32)O1`, the Potency result is “inactive”.
The result for `CC(=O)NS(=O)(=O)c1ccc(NC(=O)c2cccc(OCc3c(C)noc3C)c2)cc1` reads “inactive”; that for `COC(=O)C1=CN(Cc2ccc(F)cc2)C=C(C(=O)OC)C1c1ccc(O)c(OC)c1`, “inactive”.
Consider `COc1ccc(C2=Nc3ccccc3C2(O)CCN2C(=O)c3ccccc3C2=O)cc1` (stereo unspecified), for which the Potency result is “inactive”.
Next, `CC(=O)[C@@]1(O)[C@H](C)CC2C3CC=C4CC(OP(=O)(O)O)CC[C@]4(C)C3CC[C@@]21C` (stereo partly specified): “inactive”.
The result for `Cc1c(C(=O)N2CCN(S(=O)(=O)c3cccs3)CC2)oc2ccc(F)cc12` reads “inactive”.
The result for `O=C(Nc1ccc(S(=O)(=O)N2CCOCC2)cc1)c1cc(-c2ccccc2O)n[nH]1` reads “inactive”; that for `CC1=CC(C)C(C[N+]2(C)CCCCC2)C(C)C1` (stereo unspecified), “inactive”.
As for `COc1ccc(NC(=O)CC(C)CC(=O)NCc2ccccc2)c(OC)c1` (stereo unspecified), the Potency entry was “inactive”.
The result for `CN(/N=C/c1cc(Cl)cc(Cl)c1O)C(=S)NC(C)(C)C` reads “inactive”; that for `COc1cccc(C(=O)Cn2c(NCCCO)nc3ccccc32)c1`, “inactive”; that for `CC(=O)Oc1ccccc1C(=O)Nc1ccccc1C(=O)N1CCCC1`, “inactive”.
For the molecule `COc1cc(CNCc2ccc3c(c2)OCO3)c([N+](=O)[O-])cc1OC`, the Potency result is “inactive”.
The result for `CCOC(=O)C1CCCN(CC(=O)Nc2ccc(C(=O)Nc3ccccc3OC)cc2)C1` (stereo unspecified) reads “inactive”; that for `CCOC(=O)C1=C(C)NC(C)=C(C(=O)OCC)C1C(=O)OCC(=O)NCCc1ccccc1`, 9.27 µM (active); that for `COc1ccc(-c2cccc(-c3cc(=O)oc4cc(OC)c(OC)c(OC)c34)c2)cc1`, “inactive”.
